Assay outcomes: PubChem BioAssay, Small Molecule Screening Facility, UW Madison
RMI-FANCM inh: blocks RMI1/RMI2 complex binding to FANCM MM2 peptide | Fluorescence polarization, RMI core complex with F-MM2 peptide; stronger effect = lower value | FP signal (polarization) at 33 µM | 70,000 compounds, 0.58% hits; in the data active = FP signal below about 40
A number is an active result; i = inactive; ! = not active in a repeat. Shown is part of a subset that was picked to be rich in hits.

SMILES	RMI-FANCM inh
O=C(/C=C/c1ccc(-c2cccc(Br)c2)o1)c1ccco1	i
N#CCCSc1ccccc1NC(=O)/C=C/C(=O)O	i
COC(=O)c1ccc2c(c1)C(=O)/C(=C/c1ccc(O)c(OC)c1)O2	i
O=C(Nc1ccc(F)c(C(F)(F)F)c1)C1CCN(c2ccc(-c3ccco3)nn2)CC1	i
CN(C)c1ccc(C(CNC(=O)C(=O)NC2CCCCC2)N2CCc3ccccc3C2)cc1 (stereo not drawn)	i
O=C(/C=C/c1ccc(Br)o1)/C=C/c1ccc(Br)o1	i
CCOc1ccc(C(=O)Nc2cc(C(=O)N3CCOCC3)cn(C)c2=O)cc1	i
CC(C)S(=O)(=O)Nc1ccc2c(c1)NC(=O)C(C)(C)CO2	i
O=C(O)CN(CC(=O)Nc1ccc2c(c1)OCCCO2)Cc1ccccc1	i
O=C1CN(C(=O)c2cc([N+](=O)[O-])ccc2Cl)C(c2ccc(F)cc2)c2cc(Br)ccc2N1 (stereo not drawn)	i
COc1ccc(/C=C2\SC(=S)N(CCC(=O)Nc3cc(C)on3)C2=O)cc1OC	i
CCN1CCCc2cc(CCNC(=O)NC(C)(C)C)ccc21	i
COCC(=O)N1CCCc2ccc(NS(=O)(=O)Cc3cccc(C)c3)cc21	i
COc1cccc(-c2cn3c(C(=O)N4CCN(c5ccccc5OC)CC4)csc3n2)c1	i
CCNc1[nH]c(=S)nc2sc3c(c12)CCN(C)C3	-15
O=C(c1ccco1)N1CCN(c2ccc3nnc(-c4ccco4)n3n2)CC1	i
O=C(c1ccc2c(c1)OCO2)N(C(=O)N1CCCCC1)c1cccc(Cl)c1	i
COc1ccc2sc(Nc3nc(-c4ccccc4)c(C(=O)c4ccccc4)s3)nc2c1	i
O=S(=O)(c1ccc(-c2nc(-c3ccc(Cl)cc3)cs2)cc1)N1CCOCC1	i
Cc1cc(O)c2c(CN3CCN(Cc4ccc5c(c4)OCO5)CC3)cc(=O)oc2c1	i
COc1ccc(Nc2nc3ccccc3nc2NS(=O)(=O)c2ccc(NC(C)=O)cc2)cc1	7!
CCOC(=O)C(=O)Nc1c(C)nc2ccc(C)cn2c1=O	i
COc1ccc(-c2cc(-c3ccc(C)c(C)c3)nc3sc(C(=O)Nc4nsc(-c5ccc(Cl)cc5)n4)c(N)c23)cc1	i
COc1ccc2nc(-c3ccc(OC)c(NC(=O)c4ccccc4C)c3)cn2n1	i
CC(C)(C)c1ccc(S(=O)(=O)NCc2ccco2)cc1	i
SMILES	RMI-FANCM inh
Cc1ccc2occ(C=O)c(=O)c2c1	17
c1csc(-c2ccnc(SCc3ccc4nonc4c3)n2)c1	i
COc1ccc2nc(-c3ccc(Cl)c(NC(=O)c4ccccc4C)c3)cn2n1	33
O=C(Nc1csc(-c2ccc(Oc3ccc(-c4nc(NC(=O)c5cc(Cl)sc5Cl)cs4)cc3)cc2)n1)c1cc(Cl)sc1Cl	i
COC(=O)c1ccccc1NS(=O)(=O)c1cc(S(=O)(=O)Nc2ccccc2C(=O)OC)c2cccc3c2c1NC3=O	30
O=C(Nc1ccc(SCc2cccnc2)nn1)c1cccc(F)c1	i
Nc1c(S(=O)(=O)c2cccs2)c2nc3ccccc3nc2n1Cc1ccco1	12
COc1cc(C=C(C#N)C#N)ccc1OC(=O)c1cc(OC)c(OC)c(OC)c1	i
CCN1CCCc2cc(CCNC(=O)c3ccc(Br)o3)ccc21	i
COc1ccc(S(=O)(=O)NCc2ccco2)c(C)c1C	i
COc1ccc2nc(-c3ccc(F)c(NC(=O)c4ccccc4C)c3)cn2n1	i
CC(=O)OC[C@H]1O[C@@H](OCc2ccccc2)[C@H](OC(C)=O)[C@@H](OC(C)=O)[C@@H]1OC(C)=O	i
COc1ccc(S(=O)(=O)Nc2cccc(-c3ccc4nnc(C)n4n3)c2)c(OC)c1	i
COc1ccc2sc(N(CCCN3CCOCC3)C(=O)c3ccno3)nc2c1	i
COc1ccc(C(Nc2cc(C)on2)c2c(C)[nH]c3ccccc23)cc1OC (stereo not drawn)	i
O=C(O)CC(NS(=O)(=O)c1cc(S(=O)(=O)NC(CC(=O)O)c2ccccc2)c2cccc3c2c1NC3=O)c1ccccc1 (stereo not drawn)	i
CCCCCCCNS(=O)(=O)c1ccc(OCC)cc1	i
O=C(NCCCn1nc(-c2ccncc2)ccc1=O)Nc1ccc(F)cc1F	i
O=C(CSc1nccc(-c2cccs2)n1)c1cc(-c2ccc(Cl)c(Cl)c2)no1	12
C/C=C/C(=O)Nn1cnc2c(cnn2C(C)(C)C)c1=O	i
OCCN/N=C\c1cc(Cl)cc(Cl)c1O	i
CSc1nn(CC(=O)Nc2ccc(Br)cc2F)c(N)c1S(=O)(=O)c1ccccc1	i
Nc1c(C(=O)N2CCOCC2)sc(=S)n1-c1ccccc1F	i
COc1ccc(-c2cc(-c3ccc(Cl)cc3)nc3sc(C(=O)NCCc4ccccc4)c(N)c23)cc1	-12
Cc1sc(N)c(C(=O)c2cccc(C(F)(F)F)c2)c1C	i
Cc1nc(-n2nc(-c3ccco3)cc2NC(=O)c2ccc(Br)o2)[nH]c(=O)c1C	39
Cc1ccc(-c2cn3c(CC(=O)NCc4ccc5c(c4)OCO5)csc3n2)cc1	i
